Screen size: about 360,000 compounds; about 6,200 (1.7%) were called active.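 The calls were made as follows: active = inhibition of at least 50% at 20 µM; inactive = the rest.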 The entries come from a sample that favours actives as a whole.

A short description of this experiment: inhibition of PEG-3 promoter activity – cell-based, HeLa, luciferase luminescence, primary screen (AID 588405). The conditions noted are these: HeLa PEG-Prom luciferase reporter, overnight, at 20 µM, active compounds read high. In general terms: Reporter assays use an easily measured gene product as a stand-in for the process of interest.
What is called inhibition is the relative decrease from the control value, in per cent. As to `COc1ccc(-c2ccc(OC(=O)NC3CCS(=O)(=O)C3)cc2)cc1` (stereo not given), the inhibition is -160% (inactive). On to `CC(=O)c1cccc(-c2cnc3c(NC=O)cc(-c4ccccc4Oc4ccccc4)cn23)c1`, for which the inhibition was 0.73% (inactive). Turning to `NC1=CC(=O)C(=O)c2cccnc21`, the inhibition was 69.9% (active). `CSC1=NCCN1C(=O)c1ccc(S(=O)(=O)N2CCOCC2)cc1`: the inhibition is -13.6% (inactive). The same measure for `Cc1c(C(=O)NCC2CC2)sc(=O)n1Cc1cccc(F)c1`: -1.67% (inactive); for `O=C1/C(=C\c2ccccc2Cl)SC(=S)N1CCC(=O)N1CCCc2ccccc21`: 105% (active). As for `Cc1ccc(CN2CC(N3CCC(Cc4ccccc4)CC3)CS2(=O)=O)cc1` (stereo not given), the inhibition is 15.9% (inactive). The same measure for `Cc1nc2c(OCc3ccc(Cl)cc3Cl)cccn2c1N(C)CC1CC1`: 27.9% (inactive); for `Cc1noc(C)c1C(=O)NCC1COc2ccccc2O1` (stereo not given): 15.8% (inactive). The same measure for `CC1(C(=O)O)CCCN(C(=O)/C=C/c2ccccc2)C1` (stereo not given): 5.91% (inactive). The same measure for `CC(C)Oc1c(Br)cc(Br)cc1/C=N/NC(N)=S`: 48.7% (inactive); for `O=C(OC12CC3CC(CC(C3)C1)C2)c1ccc(NCc2cc(O)ccc2O)cc1`: 82.7% (active); for `CCOC(=O)c1sc(NC(=O)CCN2CCOCC2)c(C(=O)OCC)c1C`: 4.41% (inactive). As to `Nc1ncnc2c1ncn2[C@@H]1O[C@H](CNC(=O)[C@H](N)Cc2cccnc2)[C@@H](O)[C@H]1O`, the inhibition is -0.67% (inactive). Regarding `CCc1nc2c(OCCOc3ccccc3)cccn2c1N(C=O)Cc1ccc(OC)cc1`, the inhibition is 6.15% (inactive). Take `O=S1(=O)C[C@@H](N2CCN(CCO)CC2)[C@H](COCc2ccccc2)N1`: the inhibition is -0.57% (inactive). Take `Cc1csc2ncc(C(=O)N(Cc3ccccc3)c3ccccn3)c(=O)n12`: the inhibition was 81.4% (active). For the molecule `CC(C)C[C@H](CO)Nc1nc(N(C)c2cccc(Cl)c2)c2ncn(C(C)C)c2n1`, the inhibition is 12.4% (inactive). On to `CC(C(=O)NC1CCS(=O)(=O)C1)N1C(=O)/C(=C/c2ccc(Cl)cc2)SC1=S` (stereo not given), for which the inhibition is -7.3% (inactive).

As for `N/C(=N\OC(=O)c1ccc([N+](=O)[O-])cc1)c1ccccn1`, the inhibition was 5.67% (inactive). The same measure for `COc1ccc(C(=O)N2CCCCC2c2cc(C(=O)Nc3ccc(F)c(Cl)c3)no2)cc1` (stereo not given): 11.5% (inactive); for `CS(=O)(=O)N(CC(=O)N1CCCC1)Cc1ccccc1`: 3.29% (inactive); for `Cc1ccc(CN2CCC(N3CCC(C(=O)NCC4CCCO4)CC3)CC2)o1` (stereo not given): -0.4% (inactive). For `Cc1c(CN2CCC(CO)(CCOc3ccccc3)CC2)[nH]c2ccc(Cl)cc12`, the inhibition is 85.4% (active).

Take `COc1cccc2c1C(=O)c1c(O)c3c(c(O)c1C2=O)CC(O)(C(C)=NNC(=O)c1ccc(Cl)c(Cl)c1)CC3OC1CC(N)C(O)C(C)O1` (stereo not given): the inhibition is 98.3% (active). With `CC(C)Cn1cc(-c2cncc3nccn23)cn1`, the inhibition was 5.62% (inactive).

Turning to `Cc1ccc(C(O)c2ncc(-c3ccccc3F)[nH]2)cc1F` (stereo not given), the inhibition was -67.5% (inactive). As to `CCCNC(=S)N1CCC(NC(=O)C23CC4CC(CC(C4)C2)C3)CC1`, the inhibition was 8.28% (inactive). As for `CCc1ccc(CNC(=O)C2CCN(c3nnc(C)c4c(C)n(-c5ccc(C)cc5)nc34)CC2)cc1`, the inhibition is 99.3% (active). Regarding `O=C(CC1Oc2ccccc2NC1=O)NCCCN1CCN(Cc2ccccc2)CC1` (stereo not given), the inhibition was 1.93% (inactive). For `COc1ccc(-c2oc3ncn(Cc4ccco4)c(=N)c3c2-c2ccc(OC)cc2)cc1`, the inhibition is 9.27% (inactive).

`CN(C)CCN1CCN(c2cc(-c3cccc(Cl)c3)nc3ccnn23)CC1`: the inhibition was 7.56% (inactive). Take `CC(C)(C)c1nnc2sc(SCC(O)=C(C#N)c3nc4ccccc4[nH]3)nn2c1=O`: the inhibition was 20.3% (inactive). The same measure for `Cc1cccc(NC(=O)c2ccc(S(=O)(=O)N(C)CC3CCCO3)cc2)c1C` (stereo not given): 4.42% (inactive). As for `O=C1N=C(N2CCc3ccccc3C2)S/C1=C\c1ccc(O)cc1`, the inhibition is -5.21% (inactive). The same measure for `COC(=O)c1ccc2nc(C3CCCCC3)c(Cc3cccc(F)c3)n2c1`: -20.6% (inactive); for `OC(c1ccc(Cl)c(F)c1)c1ncc(-c2ccccc2Cl)[nH]1` (stereo not given): 17.5% (inactive); for `O=c1c2c3c(sc2n(CCN2CCCC2)c(=O)n1Cc1ccccc1)CCCCC3`: -15% (inactive). Regarding `COC(=O)c1ccc(/C=C2/C(=O)Oc3ccccc32)cc1`, the inhibition was 11.1% (inactive). In the case of `O=C(C[C@H]1C/C=C\C[C@@H](NC(=O)OCC2c3ccccc3-c3ccccc32)C(=O)O[C@@H](c2ccccc2)CNC1=O)N[C@H](CO)Cc1ccccc1`, the inhibition is 67.1% (active). For the molecule `CC1(C(=O)NS(=O)(=O)c2cccs2)CCN1C(=O)Cc1ccc(-c2ccccc2)cc1` (stereo not given), the inhibition was 1.06% (inactive).

As to `COC(=O)C1=C(C)N(C(C)c2ccccc2)C(=O)/C1=C\c1ccco1` (stereo not given), the inhibition is 12.2% (inactive). Regarding `CN[C@H]1C[C@H]2c3cc(Oc4ccccc4C)ccc3CCN2C(=O)[C@H]1[C@H](C)O`, the inhibition was -28.3% (inactive). As to `O=C(CN1CCCCCC1)NCCN1C(=O)S/C(=C\c2ccccc2Cl)C1=O`, the inhibition was 3.28% (inactive). The same measure for `CCCNC(=O)N1CCN(C(=O)NCCC)CC1`: 7.21% (inactive); for `C=CC[C@@H](CC(=O)N[C@@H](CO)Cc1ccccc1)C(=O)N[C@H](COC(=O)[C@H](CC=C)CC(=O)OC(C)(C)C)Cc1ccccc1`: 59.8% (active); for `O=C(COC(=O)c1ccc(O)cc1O)NC(=O)c1ccccc1`: 19.7% (inactive). Regarding `CCCNC(=O)c1cc(C2CCCCN2C(=O)OC)on1` (stereo not given), the inhibition was 8.59% (inactive). The same measure for `CN1OC[C@@H]2CN(C(=O)C(C)(C)C)[C@H](c3ccc(-n4ccnc4)cc3)C[C@@H]21`: -4.85% (inactive). On to `COc1ccc(-c2nnc(SC(C)C(=O)NC3CC3)o2)cc1` (stereo not given), for which the inhibition was -27.6% (inactive). Take `COc1ccc(NS(=O)(=O)c2cc3c(cc2C)N(C(C)=O)CCO3)cc1`: the inhibition is 9.24% (inactive). `CC1(C(=O)NCc2ccc3c(c2)OCO3)CCN1CCc1ccccc1` (stereo not given): the inhibition was -5.32% (inactive).

Regarding `C[N+]1(CCNC(=O)/C=N/O)CCCCC1`, the inhibition was 17% (inactive). Consider `N#Cc1ccc(-c2ccc3nccn3c2)cc1`, for which the inhibition is -24.7% (inactive). The value for `Cc1ccc(OCC(=O)c2cc(C)n(Cc3ccco3)c2C)c([N+](=O)[O-])n1` was 55.6% (active); that for `CCc1nc2ccc(C(=O)NC3CCN(Cc4ccccc4)CC3)cn2c1N(CC)CCOC` was 4.85% (inactive). Turning to `O=C(CSc1nc(=O)n2ccccc2n1)Nc1ccc2c(c1)OCCO2`, the inhibition is -14.4% (inactive). The value for `COc1cc(/C=C/c2ccc(/C=C/c3cc(OC)c(OC)c(OC)c3)cc2)cc(OC)c1OC` was 61.8% (active); that for `O=C(NCc1ccccc1)C(c1ccco1)N(C(=O)c1csnn1)c1ccccc1F` (stereo not given) was 5.02% (inactive). As to `CC1CC(=S)Nc2ccccc2N1Cc1ccccc1` (stereo not given), the inhibition is 55.4% (active). With `CCCC(=O)N1CCC1(C)C(=O)Nc1ccc(-n2cncn2)cc1` (stereo not given), the inhibition is 5.62% (inactive). For `CCC(=O)c1ccc(OC(=O)/C=C/c2cc(OC)c(OC)c(OC)c2)cc1`, the inhibition is 3.36% (inactive). Regarding `Cc1ccc(NS(=O)(=O)c2cc3c(cc2Br)NC(=O)CO3)cc1C`, the inhibition was 24.2% (inactive). The value for `CCc1nc2c(OCc3cccc(OC)c3)cccn2c1N(C)C(=O)C(C)C` was 17.8% (inactive); that for `S=C(NN=Cc1ccccn1)Nc1ccccn1` was -79.6% (inactive). Turning to `CC1CCCN(C(=O)CN2C(=O)c3ccccc3S2(=O)=O)C1` (stereo not given), the inhibition was -95% (inactive). As for `Cc1cc(NC(=O)COC(=O)/C=C/c2ccc(C)o2)no1`, the inhibition is 6.71% (inactive).

As to `Cc1cccnc1C(NC(=O)C1CCN(Cc2ccc(Cl)c(Cl)c2)CC1)c1ccc(Cl)cc1` (stereo not given), the inhibition was 2.43% (inactive).

As to `CC(=O)Nc1ccc(C=Cc2ccc([N+](=O)[O-])cc2)cc1`, the inhibition was -310% (inactive). For the molecule `CC(C#N)OC(=O)c1cccnc1SCC(=O)Nc1ccc2c(c1)OCO2` (stereo not given), the inhibition was -92% (inactive). For `CCN(CCN(C)C)C(=O)c1ccc2nc(C)c(N(C)C(=O)CCc3ccccc3)n2c1`, the inhibition was -8.8% (inactive). The same measure for `COc1ccc(Cl)cc1C=CC=Nc1ccc(S(N)(=O)=O)cc1`: 7.02% (inactive); for `CCCN(c1ccc(C)cc1)c1nc(=O)c2cccnc2s1`: 8.6% (inactive); for `COc1ccc(NC(=O)c2cc(-c3cc(OC)c(OC)c(OC)c3)nc3ccccc23)c(OC)c1`: 50.8% (active). On to `CSc1ccc(CNC(=O)C2(C)CCCN2C)cc1` (stereo not given), for which the inhibition was 7.21% (inactive). `COc1ccc(NC(=O)CN2C(=O)NC(C)(c3ccccc3)C2=O)cn1` (stereo not given): the inhibition was 1.66% (inactive).

For the molecule `CC(=O)Nc1ccc(-c2cn3cccnc3n2)cc1`, the inhibition is -72.3% (inactive).

In the case of `CC(=O)c1ccc(Nc2nc(C(N)c3ccccc3Cl)cs2)cc1` (stereo not given), the inhibition was -22.8% (inactive). With `CC(=O)Nc1cccc(-c2cc(NC=O)c3ncc(-c4ccc(F)c(Cl)c4)n3c2)c1`, the inhibition is 40.1% (inactive). `O=c1cc(CN2CCCCCCC2)c2c(ccc3ccccc32)o1`: the inhibition was 9.42% (inactive). As to `CCOC(=O)C1=C(CC)OC(N)=C(C#N)C1c1ccc(F)cc1F` (stereo not given), the inhibition was 8.52% (inactive).

Turning to `CCn1c(/C=C/c2ccc([N+](=O)[O-])o2)nc2ccccc2c1=O`, the inhibition was 93.3% (active). The value for `O=C1CCNCCN1[C@H](CO)Cc1ccccc1` was 3.53% (inactive); that for `C=C(C)C(=O)O[C@H]1C/C(C)=C\C(=O)/C=C(\C)[C@H](O)[C@@H]2OC(=O)C(=C)[C@@H]21` was 94.4% (active). With `CC(C)C[C@H]1CNC(=S)N1C[C@H]1CCCN1C[C@H](Cc1ccc(O)cc1)N1C[C@H](Cc2ccc(O)cc2)N(CC2CCCCC2)C1=S`, the inhibition is 99.5% (active). With `CC(=O)c1cccc(-c2cnc3c(NC=O)cc(-c4ccc(N5CCN(C)CC5)cc4)cn23)c1`, the inhibition is -143% (inactive). Regarding `Cc1cn([C@H]2C[C@H](O)[C@@H](/C=C/C(=O)NCCCc3ccccc3)O2)c(=O)[nH]c1=O`, the inhibition is 9.64% (inactive). For the molecule `N#CCSc1nc(-c2ccccc2)nc2ccc(F)cc12`, the inhibition was 16.9% (inactive). Consider `COc1ccc(CN2CCC(C)(Oc3cccc(F)c3)C2)c2ccccc12` (stereo not given), for which the inhibition was -19.4% (inactive). The value for `O=S1(=O)CC(N2CCN(c3ccccn3)CC2)CN1Cc1ccc(F)cc1` (stereo not given) was 10.9% (inactive).

For the origin of these results see PubChem BioAssay AID588405 (Sanford-Burnham Center for Chemical Genomics, 2011).
